The text below walks through data of PubChem BioAssay (NCI).

Some test systems named below: NCI-H23 lung; NCI-H226 lung; NCI-H322M lung; HOP-62 NSCLC; NCI-H460 lung; HOP-92 NSCLC; NCI-H522 lung; A549/ATCC NSCLC; 786-0 renal; COLO 205 colon; DU-145 prostate; K-562 leukemia; MALME-3M melanoma; MDA-MB-231 breast; RXF 393 renal; SF-268 CNS; SF-295 CNS; SF-539 CNS; UACC-257 melanoma; M14 melanoma.
Common to all, as to test: NCI-60 one-dose screen, 48 h (100 = growth as untreated, 0 = no growth, -100 = all killed)
Details in all cases: 10 µM unless noted

Compounds without any hit were thinned out: in the full panel of roughly 83,000, 20% have a hit.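 Activity criterion: percent growth below 10, measured after cells in 96-well plates were exposed to a single compound concentration for 48 hours.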 Values without a mark were called inactive. Active and inactive are the calls of the source.

For `COc1cccc(C(=O)OCCn2nc3c4c(cccc42)C(=O)c2ccccc2-3)c1O`, the growth is 44.2% with NCI-H23 lung; 79.9% in the test on NCI-H226 lung; 53.8% in the test with NCI-H322M lung; 39.5% in the test on HOP-62 NSCLC; 28.2% with NCI-H460 lung; 62.1% with HOP-92 NSCLC. Further, the growth was 24.8% with NCI-H522 lung; 67.4% with A549/ATCC NSCLC; 72.3% with 786-0 renal; 107% with COLO 205 colon; 54.7% with DU-145 prostate; 13.7% in the test on K-562 leukemia. For the same compound, the growth with MALME-3M melanoma was 62.6%; in the test with MDA-MB-231 breast it was 62.2%; in the test with RXF 393 renal it was 53%; in the test on SF-268 CNS, 55.8%; with SF-295 CNS, 17.1%; in the test on SF-539 CNS, 9.58% (active). For the same compound, the growth with UACC-257 melanoma was 79.4%; with M14 melanoma, 36.2%.

Take `CCO/C=N/S(=O)(=O)c1cc2c(cc1Cl)NC=NS2(=O)=O`: the growth was 103% in the test on NCI-H23 lung; 98.7% in the test on NCI-H226 lung; 111% with NCI-H322M lung; 93.9% with HOP-62 NSCLC; 106% in the test on NCI-H460 lung; 92.2% with HOP-92 NSCLC. The growth in the test with NCI-H522 lung is 99.4%; in the test with A549/ATCC NSCLC it was 89%; with 786-0 renal, 100%; in the test on COLO 205 colon, 108%; with DU-145 prostate, 108%; in the test with K-562 leukemia, 99.9%. The growth is 107% in the test with MALME-3M melanoma; 106% in the test with MDA-MB-231 breast; 103% in the test with RXF 393 renal; 103% with SF-268 CNS; 104% in the test on SF-295 CNS; 98.1% with SF-539 CNS. The results for the growth in the test with UACC-257 melanoma and with M14 melanoma were 90.2% and 101%, respectively.

Take `C=C1C(=O)O[C@H]2[C@H]1CC/C(COC(=O)CCC(=O)OC/C1=C/CC[C@@]3(C)O[C@H]3[C@H]3OC(=O)C(=C)[C@@H]3CC1)=C\CC[C@@]1(C)O[C@@H]21`: the growth is 58.5% in the test with NCI-H23 lung; 84.3% with NCI-H226 lung; 96.1% in the test on NCI-H322M lung; 85.7% in the test on HOP-62 NSCLC; 93.9% in the test on NCI-H460 lung; -1.85% (active) in the test with HOP-92 NSCLC. Moreover, the growth in the test on NCI-H522 lung was -69.2% (active); with A549/ATCC NSCLC, 88.7%; in the test with 786-0 renal it was 40.7%; in the test with COLO 205 colon, -55% (active); in the test with DU-145 prostate, 18.7%; with K-562 leukemia, 3.55% (active). For the same compound, the growth in the test with MALME-3M melanoma was -5.56% (active); with MDA-MB-231 breast, -0.376% (active); in the test on RXF 393 renal it was -71.4% (active); in the test with SF-268 CNS it was 78.8%; in the test with SF-295 CNS, 98.4%; with SF-539 CNS it was 16.6%. Moreover, the growth with UACC-257 melanoma was 21.4%; in the test with M14 melanoma, 1.21% (active).

On to `COc1ccc(-c2cs/c(=N\N=C\c3ccc(O)cc3O)n2/N=C/c2ccc(O)cc2O)cc1`, for which the growth in the test on NCI-H23 lung was -28.5% (active); in the test with NCI-H226 lung, -30.5% (active); in the test on NCI-H322M lung, 5.37% (active); in the test with HOP-62 NSCLC, -38.5% (active); with NCI-H460 lung, -10.5% (active); in the test on HOP-92 NSCLC it was 2.31% (active). For the same compound, the growth was -35.6% (active) in the test on NCI-H522 lung; -21.5% (active) in the test with A549/ATCC NSCLC; 6.51% (active) in the test on 786-0 renal; -81.1% (active) in the test with COLO 205 colon; 4.25% (active) with DU-145 prostate; -4.98% (active) in the test on K-562 leukemia. The growth in the test on MALME-3M melanoma is -22.5% (active); in the test on MDA-MB-231 breast it was 1.96% (active); in the test on RXF 393 renal it was -35.6% (active); in the test on SF-268 CNS, 4.27% (active); in the test with SF-295 CNS, -24.4% (active); in the test with SF-539 CNS, -33.1% (active). Also, the values for the growth with UACC-257 melanoma and in the test with M14 melanoma were -3.6% (active) and -19% (active), respectively.

In the case of `N#Cc1nc(-c2ccccc2)oc1S(=O)(=O)NCC(c1ccc(Cl)cc1)N1CCCCC1` (stereo not given), the growth in the test on NCI-H23 lung is 78.5%; in the test on NCI-H226 lung, 117%; with NCI-H322M lung, 85.3%; in the test with HOP-62 NSCLC it was 96.3%; with NCI-H460 lung it was 77.2%; with HOP-92 NSCLC, 79.4%. The growth was -18.3% (active) in the test with NCI-H522 lung; 89.2% in the test on A549/ATCC NSCLC; 87.1% with 786-0 renal; 79.3% in the test on COLO 205 colon; 84.4% with DU-145 prostate; 8.67% (active) with K-562 leukemia. Besides, the growth was 96.8% in the test on MALME-3M melanoma; 89.3% with MDA-MB-231 breast; 101% with RXF 393 renal; 78% with SF-268 CNS; 102% with SF-295 CNS; 87.5% with SF-539 CNS. Besides, the growth was 88.1% with UACC-257 melanoma and 76.4% with M14 melanoma.

For the compound `COc1cc(/C=C/CO)cc(OC)c1O[C@@H]1O[C@H](CO)[C@@H](O)[C@H](O)[C@H]1O`, the growth was 102% in the test with NCI-H23 lung; 86.2% in the test on NCI-H226 lung; 107% with NCI-H322M lung; 94.2% in the test with HOP-62 NSCLC; 103% with NCI-H460 lung; 94% with HOP-92 NSCLC. In addition, the growth in the test on NCI-H522 lung was 94.8%; in the test on A549/ATCC NSCLC it was 91.7%; with 786-0 renal, 96.7%; with COLO 205 colon, 107%; in the test with DU-145 prostate, 110%; with K-562 leukemia, 96.6%. Further, the growth with MALME-3M melanoma was 102%; in the test with MDA-MB-231 breast, 90.2%; in the test with RXF 393 renal, 100%; with SF-268 CNS it was 102%; in the test with SF-295 CNS, 98.7%; with SF-539 CNS, 105%. The growth is 96.3% with UACC-257 melanoma and 104% in the test on M14 melanoma.

Take `CC(=O)OC[C@]12CC[C@@H](c3cn(Cc4ccc(Cn5cc([C@@H]6CC[C@]7(COC(C)=O)CC[C@]8(C)[C@H](CC[C@@H]9[C@@]%10(C)CC[C@H](OC(C)=O)C(C)(C)[C@@H]%10CC[C@]98C)[C@@H]67)nn5)cc4)nn3)[C@@H]1[C@H]1CC[C@@H]3[C@@]4(C)CC[C@H](OC(C)=O)C(C)(C)[C@@H]4CC[C@@]3(C)[C@]1(C)CC2`: the growth is 98.3% in the test on NCI-H23 lung; 95.5% with NCI-H226 lung; 97.6% in the test on NCI-H322M lung; 94.9% in the test with HOP-62 NSCLC; 104% in the test on NCI-H460 lung; 103% in the test with HOP-92 NSCLC. Besides, the growth in the test on NCI-H522 lung was 88.5%; in the test on A549/ATCC NSCLC it was 93.5%; with 786-0 renal, 95.5%; with COLO 205 colon, 105%; with DU-145 prostate, 103%; in the test with K-562 leukemia, 94.7%. In addition, the growth in the test with MALME-3M melanoma was 98.8%; in the test on MDA-MB-231 breast, 96.9%; with RXF 393 renal, 105%; in the test with SF-268 CNS, 88.8%; in the test with SF-295 CNS, 98.8%; in the test with SF-539 CNS, 98.7%. Besides, the growth in the test on UACC-257 melanoma was 93.3%; in the test with M14 melanoma, 103%.
